Many of the other results were omitted from the sample, so hits are more common in it than they were.
Pf Dd2 growth – qHTS Primary assay for Inhibitors of Plasmodium falciparum Dd2 growth in vitro | P. falciparum Dd2 growth, SYBR Green, 72 h | Potency, µM (series often up to 28.9 µM), without a hit: at the highest dose activity, negative = inhibition, usual class: inhibitors | 120,000 compounds, 4.3% hits | AID 1347417, 2020; active = well fitted inhibition curve with a large enough effect;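 also: plate controls were DMSO vehicle for no effect and reference drug for full effect; nearly all actives have a fitted effect of over 65% in size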
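Infected erythrocytes (Dd2, 0.3% parasitemia, 2.5% hematocrit final) are added to compound in RPMI-1640/Albumax II medium, grown 72 h at 37C in low oxygen, then lysed with saponin/Triton-X containing SYBR Green and read by fluorescence.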
* marks the source's active call; other numbers are inactive results; [ ] = another dose, or the depositor's remark. Potency is read from the fitted curve at half-maximal effect.

How did Cc1ncc(CC(=O)N2CCCC(C)(Cc3ccc4c(c3)OCO4)C2)c(=O)[nH]1 (centres undefined) do in these assays?
Pf Dd2 growth: -7.8%

What do the screens show for `CCn1ncc(N2CCC(NC(=O)c3cccc(OC)c3OC)CC2)cc1=O`?
Pf Dd2 growth: -19.5%

Results for O=C(c1ccc(-c2ncc3cnc(C4=CCOCC4)cn23)cc1)N1CCc2ccccc2C1 ?
Pf Dd2 growth: inactive

How did COCC(=O)N[C@@H]1CNCC[C@@H]1c1nc(C)no1 do in these assays?
Pf Dd2 growth: inactive[5.79 µM]

How did Cc1cccc(NC(=O)CSc2nc3c([nH]c4ccccc43)c(=O)n2-c2ccc(F)cc2)c1C do in these assays?
Pf Dd2 growth: 4.47µM*

How did O=C(c1ccc2nccn2c1)N1CCC(C(O)CCc2ccccc2)CC1 (centres undefined) do in these assays?
Pf Dd2 growth: -24.1%

Results for COc1ccc(N(CC(=O)NCCc2ccccc2)S(=O)(=O)c2c(C)nn(C)c2C)cc1 ?
Pf Dd2 growth: -13.3%

How did CCSC1=NC2(CCN(C(=O)NC3CCCCC3)CC2)N=C1c1ccc(OC)cc1 do in these assays?
Pf Dd2 growth: 7.08µM*

Results for COc1ccc(-c2n[nH]c3c2C(c2ccccn2)N(C)C3=O)cc1 (centres undefined) ?
Pf Dd2 growth: -13.5%

What do the screens show for `COC1CCN(CC2CCCCCN2C(=O)c2ccoc2)CC1` (centres undefined)?
Pf Dd2 growth: -0.4%

Results for Cc1ccc(CCNC(=O)c2ccc3c(c2)N(Cc2ccc(F)cc2)CCS3)cc1 ?
Pf Dd2 growth: 10.2%

What do the screens show for `CCCn1c(C)cnc1CC1CCCN(S(=O)(=O)c2cc(OC)ccc2OC)C1` (centres undefined)?
Pf Dd2 growth: 1.26µM*

How did Cc1cccc(CNC(=O)C2(c3ccc(NS(C)(=O)=O)cc3)CCC2)c1 do in these assays?
Pf Dd2 growth: -11.3%

How did Cn1ccnc1CN1C(=O)CO[C@H](c2ccc(NC(=O)CC(C)(C)C)cc2)[C@H]1CO do in these assays?
Pf Dd2 growth: -19.5%[44.1 µM]

What do the screens show for `Cc1nc2c(c(-c3ccc(O)cc3)n1)CN(Cc1ccc(C(F)(F)F)cc1)CCC2`?
Pf Dd2 growth: 0.891µM*

What do the screens show for `CN(CC1CCOCC1)C(=O)Cc1cccc(Cl)c1`?
Pf Dd2 growth: 4.7%

What do the screens show for `COc1ccc(OC)c([C@@H]2Nc3ccc(C(=O)O)cc3[C@@H]3C=CC[C@@H]32)c1`?
Pf Dd2 growth: 12.1%

Results for CCOC(=O)c1ccc(NC(=O)c2c(NCc3cccs3)sc3c2CCCCC3)cc1 ?
Pf Dd2 growth: 10µM*

How did CC1CN(C(=O)N2CCC(C(=O)NCc3cccs3)CC2)c2cc(Cl)ccc2O1 (centres undefined) do in these assays?
Pf Dd2 growth: -18.4%

What do the screens show for `CCOC(=O)c1cc(-c2ccccc2)n(CC(=O)Nc2ccc(CC)cc2)c1C`?
Pf Dd2 growth: inactive

How did O=C(N[C@H]1C[C@H]2C(=O)NC[C@@H](CCC(=O)N3CCCCC3)N2C1)c1cccs1 do in these assays?
Pf Dd2 growth: 15.7%[44.1 µM]

How did CS(=O)(=O)N1CC(F)(F)C[C@H]1c1nc(-c2ccncc2)no1 do in these assays?
Pf Dd2 growth: 16.0%

How did CNC(=O)[C@@H]1CN(C(=O)c2coc(C)n2)C[C@H]1COC do in these assays?
Pf Dd2 growth: 10.7%

How did CCN1CCC(N(Cc2ccc3c(c2)OCO3)C(=O)Nc2ccccc2OC)CC1 do in these assays?
Pf Dd2 growth: -24.4%

Results for CC(C)Oc1cccc2c1c(NC(=O)c1cc(F)cc(C#N)c1)nn2C ?
Pf Dd2 growth: -11.5%

Results for O=C(C1c2ccccc2C(=O)N(Cc2ccccc2)C12CCCC2)N1CCCC1 (centres undefined) ?
Pf Dd2 growth: -7.1%

What do the screens show for `CCN1C(=O)CN(C(=O)COc2ccc(F)cc2)CC12CCOCC2`?
Pf Dd2 growth: -20.2%

What do the screens show for `CCOc1ccc(CNC(=O)CCc2cn(CC)c3ccccc23)cc1`?
Pf Dd2 growth: -11.6%

What do the screens show for `CCCN(CCC)CCCNC(=O)C1CCN(S(=O)(=O)c2cccc3nsnc23)CC1`?
Pf Dd2 growth: inactive

What do the screens show for `COc1ccc(C(C)=O)cc1CSc1nc(NCc2ccc(Cl)cc2)c2ccccc2n1`?
Pf Dd2 growth: inactive

Results for O=C(NC[C@H]1O[C@H](Cc2cc(-c3ccccn3)on2)CC[C@@H]1O)Nc1ccccc1 ?
Pf Dd2 growth: -19.7%[44.1 µM]

Results for O=C(NCc1cccnc1)[C@@H]1C[C@@H](O)CN1C1CCN(C(=O)c2cc3ccccc3[nH]2)CC1 ?
Pf Dd2 growth: inactive

How did CCNC(=O)c1coc(COc2ccc3c(c2)C(c2cccc(F)c2)N(C(=O)C(C)C)CC3)n1 (centres undefined) do in these assays?
Pf Dd2 growth: 0.708µM*

What do the screens show for `O=C(NC1CCN(c2cc(-c3ccc(F)cc3)[nH]n2)CC1)c1cccnc1`?
Pf Dd2 growth: inactive

What do the screens show for `COc1cccc(CN2CCCC(Cc3ncc(C)n3Cc3ccccc3)C2)c1` (centres undefined)?
Pf Dd2 growth: -22.7%

Results for COc1ccc(NC(=O)c2sc3nc4c(cc3c2N)CCCCCC4)cc1 ?
Pf Dd2 growth: 22.4%

Results for CCCSC1=NC2(CCN(C(=O)NC3CCCCC3)CC2)N=C1c1ccc(OC)cc1 ?
Pf Dd2 growth: 11.2µM*

Results for COCCN1CCC(N2CCN(C(=O)c3ccc(F)c(F)c3)CC2)C1=O (centres undefined) ?
Pf Dd2 growth: -1.0%

What do the screens show for `COCCN[C@H]1[C@@H]2OC[C@@H](O2)[C@@H](NCc2ccc(-c3ccccc3)cc2)[C@@H]1O`?
Pf Dd2 growth: 10µM*

What do the screens show for `O=C1NC2(CCN(CC3CC3)CC2)COc2ccccc21`?
Pf Dd2 growth: -21.7%[44.1 µM]

Results for Cc1cn(C)c(CC(=O)N2CCN(c3cccc(Cl)c3)CC2)c1C(=O)O ?
Pf Dd2 growth: 2.4%

Results for Cc1scc(CN2CCN(c3ccc(F)cc3)CC2)c1C ?
Pf Dd2 growth: -15.7%

How did COc1ccc(C2Cn3nnc(C(=O)N4CCC(C(=O)NCc5ccccc5F)CC4)c3CO2)cc1 (centres undefined) do in these assays?
Pf Dd2 growth: 11.3%

How did COCc1nc(C2CCCN(C(=O)c3nccn3C)C2)no1 (centres undefined) do in these assays?
Pf Dd2 growth: 8.8%

Results for COCC(=O)N[C@H]1CO[C@H]2[C@@H]1OC[C@@H]2Nc1nccc(-c2cccc(F)c2)n1 ?
Pf Dd2 growth: inactive

Results for C=CCn1c(-c2cccs2)cn2cc(C(=O)NC(CC)CO)nc2c1=O (centres undefined) ?
Pf Dd2 growth: 1.3%

What do the screens show for `CC(C)c1noc(CCNC(=O)[C@H]2CNC[C@H](C(=O)N3CCOCC3)C2)n1`?
Pf Dd2 growth: 2.4%

What do the screens show for `O=C(N1CCC(NS(=O)(=O)c2ccccc2)CC1)N1CC2CC(C1)[C@H]1CCCC(=O)N1C2` (some centres undefined)?
Pf Dd2 growth: inactive

What do the screens show for `CC(C)NC(=O)N1CCC2(CC1)CN(C(=O)c1ccnc(N)c1)Cc1ccccc1O2`?
Pf Dd2 growth: 6.8%

What do the screens show for `C[S+](=O)([O-])N1CC2(CCN(C(=O)CCC(=O)O)C2)Cc2ccccc21` (centres undefined)?
Pf Dd2 growth: -5.5%

How did CO[C@H]1C(=O)N(C2CCN(S(=O)(=O)c3c(C)noc3C)CC2)[C@H]1c1ccncc1 do in these assays?
Pf Dd2 growth: -18.1%

How did O=C(Cc1ccc(F)cc1)Nc1cccc(-c2nnc3n2CCCC3)c1 do in these assays?
Pf Dd2 growth: 7.08µM*
